Measured values reported in PubChem BioAssay AID504408 (Broad Institute, 2011).
The whole screen tested about 300,000 compounds, of which about 5,200 (1.7%) were called active.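 The calls were made as follows: active = mean replicate activation of at least 50% with a set share of replicates each reaching 50%; inconclusive = only one of those two conditions met; inactive = mean below 50% and too few replicates reaching it.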 Many of the other results were omitted from the sample, so actives are more common in it than they were.

experiment: HSF-1 response element luciferase induction – NIH3T3-HGL cells, MG132 stress, luminescence, single point, primary screen (AID 504408); details: NIH3T3-HGL HSF-1 luciferase reporter, MG132, 8 h; at 9 µM; stronger effect = higher value;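 also: 0% = median of the neutral control wells and 100% = twice that signal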

SMILES	activation
CC[C@H]1CC2CN3CCc4c([nH]c5ccccc45)C(C(=O)OC)(C2)C13 (stereo not given in full)	3.35% (inactive)
CN(C)CC1Oc2ccccc2OC1(O)c1ccccc1 (stereo not given)	89.4% (active)
O=C1NC(=O)N(Cc2ccco2)C(=O)/C1=C\c1ccc(-c2ccc(F)cc2)o1	14.8% (inactive)
CCCOC(=O)C1C2c3ccccc3C(c3ccccc32)C1C(=O)O (stereo not given)	-7.72% (inactive)
O=C(O)C1CSC(c2cccnc2)N1 (stereo not given)	3.54% (inactive)
COc1ccc(-n2c(-c3ccccc3)nc3ccccc3c2=O)cc1	-4.8% (inactive)
O=C(NC(=S)N1C[C@H]2C[C@H](C1)c1cccc(=O)n1C2)c1ccc(F)cc1	-0.361% (inactive)
CCOc1ccc(CN(CCCl)CCCl)cc1C(=O)OC	68.2% (active)
COC(=O)N1C(c2ccccc2)C1c1ccccc1 (stereo not given)	50.1% (active)
O=C1NC(=O)N(CCc2ccc(F)cc2)C(=O)/C1=C/C=C/c1ccccc1	196% (active)
O=C(COC(=O)c1ccccc1)Nc1ccc(Cl)cc1C(=O)c1ccccc1	-9.79% (inactive)
CCOC(=O)C1SC2(C(F)(F)C(F)F)CC1(O)c1c(c(OC)c3occc3c1OC)O2 (stereo not given)	-4.08% (inactive)
C=CCn1c(O)c(/C=N/N2CCOCC2)c(=O)[nH]c1=S	35% (inactive)
O=C(CSC1c2ccccc2-c2ccccc21)N/N=C/c1ccccc1	-4.94% (inactive)
O=C(CCN1CCCCC1)NCC(=O)Nc1ccc(Br)cc1C(=O)c1ccccc1	-6.9% (inactive)
COC(=O)C(c1ccccc1)N1CCCCCC1 (stereo not given)	1.63% (inactive)
O=C(O)COc1ccccc1/C=C1\C(=O)NC(=O)N(CCC2=CCCCC2)C1=O	10% (inactive)
CNC(=O)O/N=C(\N)Cc1csc2ccc(Cl)cc12	27.8% (inactive)
CC12CCC3C(CCC4CC(=O)CCC43C)C1CC(=NO)C2=O (stereo not given)	-22.3% (inactive)
COc1ccc(C2NCc3ccc4c(c3-n3cccc32)OCO4)cc1OC (stereo not given)	4.67% (inactive)
